Assay results taken from PubChem BioAssay (NCI).
Compounds without any hit were thinned out: in the full panel of roughly 83,000, 20% have a hit.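 Testing used 96-well plates and a 48-hour single-concentration exposure. Example: -40 means 40% of the starting cells died.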 A number with no mark means an inactive call. The source made the active and inactive calls. The calls were made as follows: active = growth percent below 10; inactive = the rest.

Assays:
Assay in all cases: NCI-60 one-dose screen, 48 h (100 = growth as untreated, 0 = no growth, -100 = all killed)
Conditions in all cases: 10 µM unless noted
SR leukemia = tested on: SR leukemia
RPMI-8226 leukemia = tested on: RPMI-8226 leukemia
OVCAR-8 ovarian = tested on: OVCAR-8 ovarian
OVCAR-5 ovarian = tested on: OVCAR-5 ovarian
OVCAR-4 ovarian = tested on: OVCAR-4 ovarian
SK-OV-3 ovarian = tested on: SK-OV-3 ovarian
IGROV1 ovarian = tested on: IGROV1 ovarian
OVCAR-3 ovarian = tested on: OVCAR-3 ovarian
HS 578T breast = tested on: HS 578T breast
NCI/ADR-RES ovarian = tested on: NCI/ADR-RES ovarian
T-47D breast = tested on: T-47D breast
BT-549 breast = tested on: BT-549 breast
MDA-MB-435 melanoma = tested on: MDA-MB-435 melanoma
SW-620 colon = tested on: SW-620 colon
HCT-116 colon = tested on: HCT-116 colon
HCC-2998 colon = tested on: HCC-2998 colon
KM12 colon = tested on: KM12 colon
MCF7 breast = tested on: MCF7 breast

Row | Compound | growth (SR leukemia) | growth (RPMI-8226 leukemia) | growth (OVCAR-8 ovarian) | growth (OVCAR-5 ovarian) | growth (OVCAR-4 ovarian) | growth (SK-OV-3 ovarian) | growth (IGROV1 ovarian) | growth (OVCAR-3 ovarian) | growth (HS 578T breast) | growth (NCI/ADR-RES ovarian) | growth (T-47D breast) | growth (BT-549 breast) | growth (MDA-MB-435 melanoma) | growth (SW-620 colon) | growth (HCT-116 colon) | growth (HCC-2998 colon) | growth (KM12 colon) | growth (MCF7 breast)
1 | CCCCC(CC)OC(=O)C(Br)CC (stereo not given) | 94.3% | 113% | 101% | 106% | 90.6% | 114% | 105% | 104% | 101% | 98.7% | 103% | 100% | 109% | 114% | 101% | 104% | 101% | –
2 | CCOC(=O)c1ccc2c(c1)c1c(C)c3cccnc3c(C)c1n2C | 16.1% | 62.8% | 46.2% | 69.3% | 62.7% | 84.1% | 24.1% | 69.8% | 85.2% | 48.4% | 44.9% | 79.5% | 73.4% | 34% | 23% | 86.9% | 61.4% | –
3 | COc1ccc(C2=C(c3cc(OC)c(OC)c(OC)c3)C(=O)CC2)cc1 | 15.7% | 14.1% | 22.8% | 33.1% | 49% | 7.01% (active) | 27.9% | -65.4% (active) | 6.1% (active) | -49.4% (active) | 60.5% | 28.3% | -19.2% (active) | 19.3% | 6.43% (active) | -11.3% (active) | 5.46% (active) | –
4 | CCCCCCCCCCCC(=O)NCCC[N+](C)(C)CC(=O)[O-] | 68.8% | 93.2% | 96.9% | 90.2% | 97.7% | 103% | 76.7% | 99.8% | 105% | 102% | 92% | 85.5% | 88.7% | 109% | 89.9% | – | 86.6% | 99.8%
5 | Cc1csc(NC(c2ccc(Br)cc2)c2c(C)nc3ccccn23)n1 (stereo not given) | 96.6% | 74.7% | 88.6% | 88.2% | 81.5% | 85.3% | 86.5% | 96.7% | 84.6% | 95.4% | 75.6% | 90.7% | 97.7% | 88.1% | 59.8% | 117% | 97.7% | –
6 | Clc1cccc(-c2cc(-c3ccc4c(c3)OCCO4)[nH]n2)c1 | 29.3% [25 µM] | 21.4% [25 µM] | 38.2% [25 µM] | 37% [25 µM] | 68.3% [25 µM] | 45.6% [25 µM] | 39.9% [25 µM] | 12.8% [25 µM] | 47% [25 µM] | 3.35% [25 µM] (active) | 22% [25 µM] | 53.7% [25 µM] | -37.5% [25 µM] (active) | 27.5% [25 µM] | 26.3% [25 µM] | – | 25.7% [25 µM] | 15.6% [25 µM]
7 | COc1ccc(C(=O)N2NC(=O)/C(=C/c3cn(-c4ccccc4)nc3-c3ccccc3)N=C2c2ccccc2)cc1 | 99.9% | 102% | 105% | 111% | 101% | 107% | 98.6% | 115% | 97.3% | 106% | 97.6% | 106% | 92.2% | 109% | 95.2% | – | 99.1% | 98.9%
8 | O=S1(=O)CCC(N(/N=C/c2ccco2)c2ccccc2)C1 (stereo not given) | 91% | 100% | 94.7% | 107% | 127% | 110% | 104% | 105% | 94.3% | 98.7% | 103% | 101% | 107% | 95.4% | 97.4% | – | 103% | 96.4%
9 | COc1ccc(C2=CC(c3cc(OC)c(OC)c(OC)c3)NC(=O)N2)cc1OC (stereo not given) | 9.57% (active) | 4.8% (active) | 18.8% | 34.6% | 18.8% | 23.3% | -17.7% (active) | -24% (active) | 7.62% (active) | 13.7% | – | 8.72% (active) | 7.31% (active) | 17.3% | 13.4% | 18.7% | -26.8% (active) | 15%
10 | O=c1[nH]c(-c2ccccc2)nc(CN2CCCCC2)c1O | 85.1% | 97.6% | 107% | 110% | 110% | 114% | 128% | 110% | 104% | 100% | – | 109% | 110% | 104% | 105% | 100% | 108% | –
11 | S=C1CC(=S)NC(=S)N1 | 109% | 122% | 104% | 110% | 99% | 111% | 96.7% | 116% | 101% | 105% | – | 110% | 112% | 98.2% | 105% | 104% | 98.9% | 94.1%
12 | C=C(C)[C@@H]1CC[C@]2(C(=O)O)CC[C@]3(C)[C@H](CC[C@@H]4[C@@]5(C)C[C@@H](CC#Cc6ccc(C(F)(F)F)cc6)[C@H](O)C(C)(C)[C@@H]5CC[C@]43C)[C@@H]12 | 15.6% | 9.12% (active) | 3.74% (active) | 52% | 1.55% (active) | 36.2% | 19.5% | -3.44% (active) | 24.1% | 76.1% | – | 36.7% | -31.8% (active) | 15% | 11.4% | 18.2% | 15.3% | 8.54% (active)
13 | CCn1c2ccccc2c2cc(NC(=O)Nc3ccc([N+](=O)[O-])cc3C)ccc21 | -2.84% (active) | -21.4% (active) | 49.9% | 57.9% | 44.2% | 74.9% | 43% | -2.64% (active) | 52.7% | 23.1% | – | 79.2% | 17.4% | 51.9% | 31.6% | 10.5% | 26.5% | 35.7%
14 | O=Nc1c(-c2cccc([N+](=O)[O-])c2)nc2ncccn12 | -27.8% (active) | -30.7% (active) | 81.1% | 93.5% | 86.5% | 101% | 40.5% | 44.9% | 107% | 97.5% | – | 73.4% | 99.2% | 18.2% | 51.1% | 93.6% | 89.3% | 70.2%
15 | COc1cccc(-c2nc3sccn3c2-c2ccnc(NCCCNS(=O)(=O)c3ccc(C(F)(F)F)cc3)c2)c1 | 51.2% | 33% | 45.1% | 95.7% | 38.3% | 72.6% | 60.5% | 61.7% | 63.1% | 35.5% | – | 54.6% | 36.8% | 68.5% | 41.9% | – | 57.2% | 31.1%
16 | CC(C)(C)n1cc(-c2ccnc(NCCCNS(=O)(=O)c3cccc(F)c3)c2)c(-c2cccc(O)c2)n1 | 16.4% | 17.5% | 57.5% | 68.2% | 57.8% | 89.2% | 58.8% | 65.7% | 58.2% | 62% | – | 67.4% | 61.2% | 24.5% | 47.1% | 15.7% | 26.5% | 21.6%
